# Reference: PubChem BioAssay (EPA / NIEHS)
# Some structures have more than one record in an assay (separate samples or runs), and their calls can disagree. Active and inactive are the calls of the source. Rule for the calls: active = hit-call score of the fitted dose curve at least 0.9, where 1 is the maximum; inactive = score below 0.9.
# What was measured:
# [1] = ATG_M_32_CIS: Attagene CIS-FACTORIAL HepG2 Assay for M32 Transcription Factor (Internal Marker) (AID 2282949); conditions: HepG2 Attagene cis-factorial M32 reporter, mRNA; actives raise or lower the signal;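 note: background control marker of the multiplexed CIS panel rather than a real target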
# In short: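 Fluorescent capillary electrophoresis peaks of HpaI-digested, FAM-labelled RT-PCR reporter products give the signal. Source: transiently transfected human liver HepG2 cells, 24 h after chemical dosing; bidirectional fitting against DMSO.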
# [2] = ATG_M_06_CIS: Attagene CIS-FACTORIAL HepG2 Assay for M06 Transcription Factor (Internal Marker) (AID 2282950); conditions: HepG2 Attagene CIS-FACTORIAL M06 internal marker reporter; actives raise or lower the signal
# In short: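 HepG2 cells transiently transfected with cis-regulated multiple reporter transcription units were exposed to chemical for 24 h; reporter mRNA was quantified by RT-PCR, 6-FAM primer labelling, HpaI digestion and capillary electrophoresis, fitted bidirectionally against DMSO.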
# [3] = molecular target: Hypoxia-inducible factor 1-alpha (Homo sapiens) (UniProt Q16665); experiment: ATG_HIF1a_CIS: Attagene CIS-FACTORIAL HepG2 Assay for human Hypoxia Inducible Factor 1 (HIF1A) (AID 2282951); conditions: HepG2 Attagene cis-factorial HIF1a reporter transcription; actives raise or lower the signal
# Chain of Hypoxia-inducible factor 1-alpha (Homo sapiens) (Q16665 whole entry, looked up): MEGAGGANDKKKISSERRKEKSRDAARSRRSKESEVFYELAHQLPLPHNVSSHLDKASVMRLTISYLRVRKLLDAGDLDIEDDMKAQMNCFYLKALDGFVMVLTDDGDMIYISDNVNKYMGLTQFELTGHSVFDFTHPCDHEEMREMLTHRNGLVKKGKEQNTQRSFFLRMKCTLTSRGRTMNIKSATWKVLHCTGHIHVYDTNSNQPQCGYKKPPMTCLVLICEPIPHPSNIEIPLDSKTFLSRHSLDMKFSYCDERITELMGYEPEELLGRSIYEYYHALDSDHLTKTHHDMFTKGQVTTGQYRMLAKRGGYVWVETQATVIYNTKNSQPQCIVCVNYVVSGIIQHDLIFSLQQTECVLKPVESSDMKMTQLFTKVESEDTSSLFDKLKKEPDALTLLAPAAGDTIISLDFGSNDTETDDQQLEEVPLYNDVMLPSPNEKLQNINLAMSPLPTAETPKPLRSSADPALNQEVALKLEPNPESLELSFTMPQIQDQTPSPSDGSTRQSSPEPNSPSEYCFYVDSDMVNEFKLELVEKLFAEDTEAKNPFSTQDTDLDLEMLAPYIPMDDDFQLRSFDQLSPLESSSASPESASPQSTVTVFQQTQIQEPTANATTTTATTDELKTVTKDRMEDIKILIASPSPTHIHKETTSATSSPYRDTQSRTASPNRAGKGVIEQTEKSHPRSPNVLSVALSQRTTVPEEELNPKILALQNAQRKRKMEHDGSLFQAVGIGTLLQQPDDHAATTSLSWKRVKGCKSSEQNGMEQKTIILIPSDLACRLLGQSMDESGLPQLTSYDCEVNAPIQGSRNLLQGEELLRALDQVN
# In short: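 Measures endogenous transcription-factor activity through cis-regulated reporter mRNA in HepG2. Cells dosed 24 h; transcripts quantified by RT-PCR with 6-FAM-labelled products separated by capillary electrophoresis; DMSO serves as negative control.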
# [4] = molecular target: Hepatocyte nuclear factor 6 (Homo sapiens) (UniProt Q9UBC0); experiment: ATG_HNF6_CIS: Attagene CIS-FACTORIAL HepG2 Assay for human Hepatocyte Nuclear Factor 6 (HNF6) (AID 2282952); conditions: HepG2 Attagene cis-factorial HNF6 reporter transcription; actives raise or lower the signal
# Chain of Hepatocyte nuclear factor 6 (Homo sapiens) (Q9UBC0 whole entry, looked up): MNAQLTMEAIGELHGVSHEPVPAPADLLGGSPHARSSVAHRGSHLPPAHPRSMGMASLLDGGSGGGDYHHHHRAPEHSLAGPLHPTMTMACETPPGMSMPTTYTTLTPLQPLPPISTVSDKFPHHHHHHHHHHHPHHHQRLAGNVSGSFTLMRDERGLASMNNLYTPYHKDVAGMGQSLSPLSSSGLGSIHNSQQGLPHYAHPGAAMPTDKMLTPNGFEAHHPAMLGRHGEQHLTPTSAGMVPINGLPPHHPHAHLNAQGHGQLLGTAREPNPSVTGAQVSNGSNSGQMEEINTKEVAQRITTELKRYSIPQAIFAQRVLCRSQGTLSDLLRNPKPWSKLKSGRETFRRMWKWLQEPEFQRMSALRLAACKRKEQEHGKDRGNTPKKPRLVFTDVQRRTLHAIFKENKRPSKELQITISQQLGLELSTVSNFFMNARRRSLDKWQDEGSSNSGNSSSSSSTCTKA
# In short: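 HepG2 cells transiently transfected with cis-element-driven multiple reporter transcription units, dosed 24 h; reporter mRNA quantified by RT-PCR, FAM primer extension, HpaI digestion and capillary electrophoresis; bidirectional fit versus DMSO baseline.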
# [5] = molecular target: Heat shock factor protein 1 (Homo sapiens) (UniProt Q00613); experiment: ATG_HSE_CIS: Attagene CIS-FACTORIAL HepG2 Assay for human Heat Shock Transcription Factor 1 (HSE) (AID 2282953); conditions: HepG2 HSE cis-reporter, Attagene RNA transcription; actives raise or lower the signal
# Chain of Heat shock factor protein 1 (Homo sapiens) (Q00613 whole entry, looked up): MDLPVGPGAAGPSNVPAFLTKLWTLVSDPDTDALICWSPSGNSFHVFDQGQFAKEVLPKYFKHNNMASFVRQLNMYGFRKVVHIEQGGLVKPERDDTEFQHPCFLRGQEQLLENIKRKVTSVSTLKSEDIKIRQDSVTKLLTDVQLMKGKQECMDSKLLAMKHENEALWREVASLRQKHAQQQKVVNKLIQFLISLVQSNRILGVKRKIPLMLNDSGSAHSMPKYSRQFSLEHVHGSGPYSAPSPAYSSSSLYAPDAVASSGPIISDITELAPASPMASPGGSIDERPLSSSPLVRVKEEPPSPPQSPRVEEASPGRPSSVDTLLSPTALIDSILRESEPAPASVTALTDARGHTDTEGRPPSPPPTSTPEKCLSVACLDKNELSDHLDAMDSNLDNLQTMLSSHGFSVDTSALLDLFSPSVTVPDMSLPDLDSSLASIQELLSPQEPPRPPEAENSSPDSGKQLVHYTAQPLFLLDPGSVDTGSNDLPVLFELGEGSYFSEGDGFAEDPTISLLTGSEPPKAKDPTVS
# In short: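 HepG2 cells transiently transfected with multiple reporter transcription units under cis-regulatory promoter control, measuring endogenous transcription factor activity. After 24 h chemical exposure, reporter mRNA quantified by RT-PCR, fluorescent labelling, HpaI digestion and capillary electrophoresis; bidirectional fit versus DMSO.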
# [6] = ATG_MRE_CIS: Attagene CIS-FACTORIAL HepG2 Assay for human Metal Responsive Element (MRE) (AID 2282954); conditions: HepG2 MRE cis-reporter transcription, Attagene multiplex; actives raise or lower the signal
# In short: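 HepG2 cells transiently transfected with cis-element-driven reporter units; mRNA measured 24 h after dosing. Reporter transcripts quantified by RT-PCR, FAM labelling, HpaI digestion and capillary electrophoresis; bidirectional fit versus DMSO.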
# [7] = ATG_PBREM_CIS: Attagene CIS-FACTORIAL HepG2 Assay for human Phenobarbital-responsive Enhancer Module (PBREM) (AID 2282955); conditions: HepG2 PBREM cis-reporter, Attagene multiplexed transcription; actives raise or lower the signal
# In short: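 Fluorescence of labelled reporter cDNA fragments, resolved by capillary electrophoresis, gives mRNA induction in transfected HepG2 cells treated for 24 h; DMSO serves as negative control and baseline.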
# [8] = molecular target: Paired box protein Pax-6 (Homo sapiens) (UniProt P26367); experiment: ATG_Pax6_CIS: Attagene CIS-FACTORIAL HepG2 Assay for human Paired Box 6 (PAX6) (AID 2282956); conditions: HepG2 CIS-FACTORIAL PAX6 reporter transcription, RNA readout; actives raise or lower the signal
# Chain of Paired box protein Pax-6 (Homo sapiens) (P26367 whole entry, looked up): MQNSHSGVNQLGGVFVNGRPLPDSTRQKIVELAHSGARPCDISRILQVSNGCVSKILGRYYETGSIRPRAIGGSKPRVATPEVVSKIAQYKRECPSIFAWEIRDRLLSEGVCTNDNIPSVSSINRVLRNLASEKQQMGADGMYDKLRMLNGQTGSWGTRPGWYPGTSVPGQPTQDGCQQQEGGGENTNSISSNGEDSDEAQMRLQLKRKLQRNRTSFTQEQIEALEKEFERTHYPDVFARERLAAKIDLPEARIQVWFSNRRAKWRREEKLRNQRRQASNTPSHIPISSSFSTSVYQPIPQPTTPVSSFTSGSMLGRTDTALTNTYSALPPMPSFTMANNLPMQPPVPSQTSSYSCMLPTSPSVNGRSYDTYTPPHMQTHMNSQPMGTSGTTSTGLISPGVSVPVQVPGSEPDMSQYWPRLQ
# In short: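 HepG2 cells transiently transfected with cis-promoter-driven multiplexed reporter units sensing endogenous transcription factor activity; 24 h chemical exposure. Reporter mRNA quantified by RT-PCR, 6-FAM labelling, HpaI digestion and capillary electrophoresis; bidirectional fit versus DMSO baseline.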
# [9] = ATG_PXRE_CIS: Attagene CIS-FACTORIAL HepG2 Assay for human Pregnane X Receptor Element (PXRE) (AID 2282957); conditions: HepG2 Attagene CIS-FACTORIAL PXRE reporter, mRNA; actives raise or lower the signal
# In short: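 HepG2 cells transiently transfected with cis-regulated multiple reporter transcription units; endogenous factor activity measured as reporter mRNA 24 h after dosing. RT-PCR, fluorescent primer extension, HpaI digestion, capillary electrophoresis; bidirectional fit versus DMSO baseline.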
# [10] = ATG_PPRE_CIS: Attagene CIS-FACTORIAL HepG2 Assay for human Peroxisome Proliferator-activated Response Element (PPRE) (AID 2282958); conditions: HepG2 PPRE cis-element reporter, Attagene transcription factor profiling; actives raise or lower the signal
# In short: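 Cells are first transfected transiently with the multiplexed reporter library, then dosed for 24 h. Total RNA is reverse-transcribed, amplified, fluorescently end-labeled and HpaI-cut before capillary electrophoresis; activity is fitted bidirectionally against DMSO controls.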
# [11] = ATG_RORE_CIS: Attagene CIS-FACTORIAL HepG2 Assay for human RAR-related Orphan Receptor Element (RORE) (AID 2282959); conditions: HepG2 Attagene cis-factorial RORE reporter, mRNA; actives raise or lower the signal
# In short: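 Cells were HepG2 carrying transfected cis-regulated reporter constructs, dosed for 24 hours. Total RNA was reverse-transcribed and reporter cDNA amplified, fluorescently labeled and sized by capillary electrophoresis. Activity was fitted bidirectionally relative to DMSO.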
# [12] = ATG_Sox_CIS: Attagene CIS-FACTORIAL HepG2 Assay for human SRY-box transcription factor (SOX) (AID 2282960); conditions: HepG2 Attagene cis-factorial SOX reporter, mRNA; actives raise or lower the signal
# In short: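 Transient MRTU transfection of HepG2; 24 h compound incubation; TriZol RNA, oligo(dT) RT, PCR, 6-FAM primer extension, HpaI cut, CE. Bidirectional fit, DMSO = baseline.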
# [13] = molecular target: Transcription factor Sp1 (Homo sapiens) (UniProt P08047); experiment: ATG_Sp1_CIS: Attagene CIS-FACTORIAL HepG2 Assay for human Specificity Protein 1 (Sp1) (AID 2282961); conditions: HepG2 Sp1 cis-reporter transcription, actives raise or lower the signal
# Chain of Transcription factor Sp1 (Homo sapiens) (P08047 whole entry, looked up): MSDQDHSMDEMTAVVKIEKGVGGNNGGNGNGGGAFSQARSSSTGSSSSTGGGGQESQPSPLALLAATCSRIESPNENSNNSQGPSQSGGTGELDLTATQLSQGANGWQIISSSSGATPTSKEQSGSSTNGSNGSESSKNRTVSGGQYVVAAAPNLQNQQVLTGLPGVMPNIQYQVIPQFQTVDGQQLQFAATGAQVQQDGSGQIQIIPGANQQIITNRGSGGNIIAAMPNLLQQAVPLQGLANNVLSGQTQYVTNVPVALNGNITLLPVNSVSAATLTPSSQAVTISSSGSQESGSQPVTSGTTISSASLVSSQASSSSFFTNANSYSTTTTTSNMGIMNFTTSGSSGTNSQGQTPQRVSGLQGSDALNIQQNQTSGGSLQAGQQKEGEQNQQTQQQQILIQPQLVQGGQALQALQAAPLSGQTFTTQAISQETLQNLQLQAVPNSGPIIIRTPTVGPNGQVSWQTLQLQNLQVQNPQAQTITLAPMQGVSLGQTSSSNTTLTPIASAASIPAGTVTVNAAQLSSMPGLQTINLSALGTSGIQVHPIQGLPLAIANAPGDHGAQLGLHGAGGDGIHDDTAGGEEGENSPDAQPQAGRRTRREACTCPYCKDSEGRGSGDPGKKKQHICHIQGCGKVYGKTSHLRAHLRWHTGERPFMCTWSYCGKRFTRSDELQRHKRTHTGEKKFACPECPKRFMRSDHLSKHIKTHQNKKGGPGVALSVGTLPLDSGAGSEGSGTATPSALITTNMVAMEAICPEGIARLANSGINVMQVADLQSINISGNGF
# In short: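 Endogenous Sp1 activity was gauged in human liver HepG2 cells bearing transfected reporter units under a cis-regulating promoter. After 24 h dosing, reporter mRNA was quantified by RT-PCR with capillary electrophoresis, and activity fitted bidirectionally versus DMSO.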
# [14] = ATG_SREBP_CIS: Attagene CIS-FACTORIAL HepG2 Assay for human Sterol Regulatory Element Binding (SREBP) (AID 2282962); conditions: HepG2 Attagene cis-factorial SREBP reporter, mRNA; actives raise or lower the signal
# In short: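 HepG2 cells transiently transfected with multiplexed cis-promoter reporter units sensing endogenous transcription factors; reporter mRNA measured 24 h after dosing by RT-PCR, 6-FAM labeling, HpaI digestion and capillary electrophoresis. Bidirectional fit versus DMSO.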
# [15] = molecular target: Signal transducer and activator of transcription 3 (Homo sapiens) (UniProt P40763); experiment: ATG_STAT3_CIS: Attagene CIS-FACTORIAL HepG2 Assay for human Signal Transducer and Activator of Transcription 3 (STAT3) (AID 2282963); conditions: HepG2, Attagene cis-factorial STAT3 reporter transcription; actives raise or lower the signal
# Chain of Signal transducer and activator of transcription 3 (Homo sapiens) (P40763 whole entry, looked up): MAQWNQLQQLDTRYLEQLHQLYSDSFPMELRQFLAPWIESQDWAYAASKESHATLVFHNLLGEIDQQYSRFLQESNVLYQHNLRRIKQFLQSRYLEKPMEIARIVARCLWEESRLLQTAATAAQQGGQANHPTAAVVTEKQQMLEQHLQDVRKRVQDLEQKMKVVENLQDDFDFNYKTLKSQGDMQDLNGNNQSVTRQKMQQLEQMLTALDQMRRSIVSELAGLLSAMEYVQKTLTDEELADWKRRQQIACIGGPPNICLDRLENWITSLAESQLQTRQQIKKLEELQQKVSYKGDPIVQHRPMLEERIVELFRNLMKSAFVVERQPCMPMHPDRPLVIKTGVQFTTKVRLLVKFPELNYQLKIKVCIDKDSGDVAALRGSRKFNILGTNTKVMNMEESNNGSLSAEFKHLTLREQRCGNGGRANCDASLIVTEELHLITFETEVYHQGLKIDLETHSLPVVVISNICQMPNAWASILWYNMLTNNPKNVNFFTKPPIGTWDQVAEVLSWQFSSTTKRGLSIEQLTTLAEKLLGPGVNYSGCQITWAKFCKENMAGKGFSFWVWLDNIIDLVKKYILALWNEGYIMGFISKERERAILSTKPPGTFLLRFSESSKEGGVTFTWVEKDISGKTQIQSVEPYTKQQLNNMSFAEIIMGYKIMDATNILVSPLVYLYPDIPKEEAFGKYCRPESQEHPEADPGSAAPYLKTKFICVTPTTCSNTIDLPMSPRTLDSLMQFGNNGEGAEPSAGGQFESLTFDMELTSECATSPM
# In short: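 HepG2 cells transiently transfected with multiple cis-element-driven reporter units report endogenous transcription factor activity. After 24 h compound exposure, reporter mRNA is measured by RT-PCR, 6-FAM labelling, HpaI digestion and capillary electrophoresis. Fitted bidirectionally versus DMSO.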
# [16] = ATG_TA_CIS: Attagene CIS-FACTORIAL HepG2 Assay for human TA Basal Promoter (AID 2282964); conditions: HepG2 Attagene CIS-factorial TA basal promoter reporter; actives raise or lower the signal
# In short: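 HepG2 cells transiently transfected with multiplexed cis-promoter reporter units, dosed 24 h. Reporter mRNA measured by RT-PCR, 6-FAM labelling, HpaI digestion and capillary electrophoresis; bidirectional fit versus DMSO baseline, serving as background control.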
# [17] = ATG_TCF_b_cat_CIS: Attagene CIS-FACTORIAL HepG2 Assay for human T-Cell-Factor with beta-catenin (TCF/b-cat) (AID 2282965); conditions: HepG2 TCF/beta-catenin cis-reporter transcription, actives raise or lower the signal
# In short: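 Cells of the HepG2 line carry transiently transfected reporter units whose promoters respond to endogenous factors. Twenty-four hours post-dosing, reporter mRNA induction is measured by fluorescent RT-PCR and capillary electrophoresis, with DMSO as baseline.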
# [18] = ATG_TAL_CIS: Attagene CIS-FACTORIAL HepG2 Assay for human TAL Basal Promoter (AID 2282966); conditions: HepG2 Attagene cis-factorial TAL promoter reporter; actives raise or lower the signal;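 note: background control endpoint measuring basal TAL promoter reporter mRNA not a specific factor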
# In short: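 HepG2 cells were transiently transfected with promoter-driven multiplexed reporter units and dosed for 24 h. Reporter mRNA was measured by RT-PCR with capillary electrophoresis fluorescence; bidirectional fits used DMSO as baseline, serving as a background control.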
# [19] = ATG_TGFb_CIS: Attagene CIS-FACTORIAL HepG2 Assay for human Transforming Growth Factor (TGF) (AID 2282967); conditions: HepG2 Attagene CIS TGFb reporter, mRNA transcription; actives raise or lower the signal
# In short: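 HepG2 cells transiently transfected with cis-promoter-driven multiplexed reporter units; 24 h compound exposure. Reporter mRNA measured by RT-PCR, 6-FAM labeling, HpaI digestion and capillary electrophoresis; bidirectional fit versus DMSO baseline.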
# [20] = ATG_VDRE_CIS: Attagene CIS-FACTORIAL HepG2 Assay for human Vitamin D Receptor Element (VDRE) (AID 2282968); conditions: HepG2 VDRE cis-reporter transcription, actives raise or lower the signal
# In short: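 Transiently transfected HepG2 cells carrying cis-regulated reporter transcription units were exposed for 24 h. Reporter mRNA was measured by RT-PCR with fluorescent labelling and capillary electrophoresis, and fitted in both directions against DMSO.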
compound,measurement,setting,value
COCC1CCC(CO)CC1 (centres undefined),outcome,[1],inactive
same,outcome,[2],inactive
same,outcome,[3],inactive
same,outcome,[4],inactive
same,outcome,[5],inactive
same,outcome,[6],inactive
same,outcome,[7],inactive
same,outcome,[8],inactive
same,outcome,[9],inactive
same,outcome,[10],inactive
same,outcome,[11],inactive
same,outcome,[12],inactive
same,outcome,[13],inactive
same,outcome,[14],inactive
same,outcome,[15],inactive
same,outcome,[16],inactive
same,outcome,[17],inactive
same,outcome,[18],inactive
same,outcome,[19],inactive
same,outcome,[20],inactive
Oc1cc2ccccc2cc1O,outcome,[1],inactive
same,outcome,[2],inactive
same,outcome,[3],inactive
same,outcome,[4],inactive
same,outcome,[5],inactive
same,outcome,[6],inactive
same,outcome,[7],inactive
same,outcome,[8],inactive
same,outcome,[9],inactive
same,AC50,[10],100 µM (active)
same,outcome,[11],inactive
same,outcome,[12],inactive
same,outcome,[13],inactive
same,outcome,[14],inactive
same,outcome,[15],inactive
same,outcome,[16],inactive
same,outcome,[17],inactive
same,outcome,[18],inactive
same,outcome,[19],inactive
same,outcome,[20],inactive
C=CC(C)(CCC=C(C)C)OC(C)=O (centres undefined),outcome,[1],inactive
same,outcome,[2],inactive
same,outcome,[3],inactive
same,outcome,[4],inactive
same,outcome,[5],inactive
same,outcome,[6],inactive
same,outcome,[7],inactive
same,outcome,[8],inactive
same,AC50,[9],22.8 µM (active)
same,outcome,[10],inactive
same,outcome,[11],inactive
same,outcome,[12],inactive
same,outcome,[13],inactive
same,outcome,[14],inactive
same,outcome,[15],inactive
same,outcome,[16],inactive
same,outcome,[17],inactive
same,outcome,[18],inactive
same,outcome,[19],inactive
same,outcome,[20],inactive
CC(C)(C)c1ccc(CCC=O)cc1,outcome,[1],inactive
same,outcome,[2],inactive
same,outcome,[3],inactive
same,outcome,[4],inactive
same,outcome,[5],inactive
same,outcome,[6],inactive
same,outcome,[7],inactive
same,outcome,[8],inactive
same,AC50,[9],22.3 µM (active)
same,outcome,[10],inactive
same,outcome,[11],inactive
same,outcome,[12],inactive
same,outcome,[13],inactive
same,outcome,[14],inactive
same,outcome,[15],inactive
same,outcome,[16],inactive
same,AC50,[17],162 µM (active)
same,outcome,[18],inactive
same,outcome,[20],inactive
CCN(CC)CC,outcome,[1],inactive
same,outcome,[2],inactive
same,outcome,[3],inactive
same,outcome,[4],inactive
same,outcome,[5],inactive
same,outcome,[6],inactive
same,outcome,[7],inactive
same,outcome,[8],inactive
same,outcome,[9],inactive
same,outcome,[10],inactive
same,outcome,[11],inactive
same,AC50,[12],18.3 µM (active)
same,outcome,[12],inactive
same,outcome,[13],inactive
same,outcome,[14],inactive
same,outcome,[15],inactive
same,outcome,[16],inactive
same,outcome,[17],inactive
same,outcome,[18],inactive
same,outcome,[19],inactive
same,outcome,[20],inactive
OCC(CO)(CBr)CBr,outcome,[1],inactive
same,outcome,[2],inactive
same,outcome,[3],inactive
same,outcome,[4],inactive
same,outcome,[5],inactive
same,outcome,[6],inactive
same,outcome,[7],inactive
same,outcome,[8],inactive
same,outcome,[9],inactive
same,outcome,[10],inactive
same,outcome,[11],inactive
same,outcome,[12],inactive
same,outcome,[13],inactive
same,outcome,[14],inactive
same,outcome,[15],inactive
same,outcome,[16],inactive
same,outcome,[17],inactive
same,outcome,[18],inactive
same,outcome,[19],inactive
